Results taken from PubChem BioAssay AID1851 (National Center for Advancing Translational Sciences (NCATS), 2009).
Values joined by “and” are separate entries in the source; they are usually repeats but may differ in a detail not shown here. Equal entries are not always repeated. Among all 16,000 compounds or so, about 2,600 (16%) were called active. Another 20% or so got no clear call; they are omitted. Calls follow the shape of the dose curve; as a rule, active = well fitted curve in the direction sought with a large enough effect; inconclusive = small, poorly fitted or top-dose-only effect, or effect the other way; inactive = no such curve, though single readings can be large or run the other way. The list comes from a sample in which actives are over-represented; it also holds similar structures and randomly drawn compounds. A structure can be active in one record and inactive in another.

target: Cytochrome P450 2D6 (Homo sapiens) (UniProt P10635); experiment: Cytochrome panel assay with activity outcomes; conditions: recombinant CYP, pro-luciferin dealkylation, luminescence, p450-cyp2d6; series mostly up to 57.1 µM; activity, negative = inhibition: at the top concentration
Sequence (P10635 whole entry, looked up): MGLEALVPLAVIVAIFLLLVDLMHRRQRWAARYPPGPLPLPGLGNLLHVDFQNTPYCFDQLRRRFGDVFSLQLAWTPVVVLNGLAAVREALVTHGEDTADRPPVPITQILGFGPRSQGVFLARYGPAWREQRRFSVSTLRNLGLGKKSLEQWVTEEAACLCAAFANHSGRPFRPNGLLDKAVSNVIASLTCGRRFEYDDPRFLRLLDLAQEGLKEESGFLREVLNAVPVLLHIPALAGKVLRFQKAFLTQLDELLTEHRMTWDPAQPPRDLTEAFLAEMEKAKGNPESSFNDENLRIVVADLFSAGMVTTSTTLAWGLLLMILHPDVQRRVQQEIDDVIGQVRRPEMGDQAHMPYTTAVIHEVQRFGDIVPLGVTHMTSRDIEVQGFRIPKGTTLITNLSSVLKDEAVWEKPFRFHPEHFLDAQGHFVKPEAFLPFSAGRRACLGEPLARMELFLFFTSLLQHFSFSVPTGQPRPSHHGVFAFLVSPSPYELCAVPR
% is scaled to controls: 0 for no effect and ±100 for the full control effect.

Row | Structure (SMILES) | activity, negative = inhibition | AC50
1 | COc1ccc(CNC(=O)/C=C\c2ccc3[nH]cc(CCN(C)C)c3c2)cc1 | -1.05% (inactive) | 
2 | C=C1C(O)(c2ccccc2)C2CC[N+]1(C)CC2 (centres undefined) | -29.7% (inactive) | 
3 | C[C@H](N[C@@H](C)CCc1ccccc1)[C@H](O)c1ccc(O)cc1 |  | 2 µM (active)
4 | C=CCN1C[C@H](C)N([C@H](c2ccc(C(=O)N(CC)CC)cc2)c2cccc(OC)c2)C[C@H]1C |  | 1.58 µM (active)
5 | COc1ccc2c(c1)C13CCCC[C@@H]1C(C2)N(C)CC3 (some centres undefined) |  | 3.98 µM (active)
6 | Clc1ccc(C2=CCC[C@H]3CC[C@@H]2N3)cn1 |  | inactive
7 | O=C(Nc1cccc(F)c1)N1CCCC2(CCN(C(=O)Oc3ccccc3)CC2)C1 | -12.6% (inactive) | 
8 | CC(=O)Nc1ccccc1C(=O)OCC(=O)c1ccc2ccccc2c1 | 29.5% (inactive) | 
9 | O[Si@](CCCN1CCCCC1)(c1ccc(F)cc1)C1CCCCC1 |  | 0.501 µM (active)
10 | CC[C@]1(OC(=O)CN)C(=O)OCc2c1cc1n(c2=O)Cc2cc3ccccc3nc2-1 | -0.998% [at 11.4 µM] (inactive) | 
11 | CCOC(=O)N(c1ccccc1)P1(=S)OCCO1 | 4.06% (inactive) | 
12 | CC(=O)O[C@H]1CC[C@@]2(C)C(=CC[C@@H]3[C@H]2CC[C@]2(C)C(=O)CC[C@H]32)C1 | -6.32% [at 25.6 µM] (inactive) | 
13 | CCCN1CCC[C@H](c2cccc(C#N)c2)C1 |  | 31.6 µM (active)
14 | N#Cc1ccc(CN2CCC3(CC2)CCN(C(=O)Oc2ccccc2)CC3)cc1 | 1.3% (inactive) | 
15 | C[N+]1([O-])[C@@H]2CC[C@H]1CC(OC(=O)[C@@H](CO)c1ccccc1)C2 (some centres undefined) | 9.36% [at 25.6 µM] (inactive) | 
16 | O=C(O)Cc1cccnc1C(=O)O | 9% (inactive) | 
17 | CC(=O)c1c(O)c(C)c(O)c(Cc2c(O)c3c(c(C(=O)/C=C\c4ccccc4)c2O)OC(C)(C)C=C3)c1O | -9.48% (inactive) | 
18 | CCCN(CCC)[C@@H]1CCc2cccc(O)c2C1 |  | 3.16 µM (active) and inactive and 794 nM (active)
19 | CCCN[C@@H]1CCc2c(OC)cccc2[C@@H]1C |  | 0.251 µM (active)
20 | C[C@H](Br)C(=O)c1ccc2cc(Br)c3ccccc3c2c1 | 8.29% [at 11.4 µM] (inactive) | 
21 | Cc1ccccc1OCCN=Cc1c(O)n(C)c(=O)n(C)c1=O | -8.35% (inactive) | 
22 | O=C(Oc1ccccc1)N1CCC2(CCN(Cc3ccncc3)CC2)CC1 | -7.62% (inactive) | 
23 | NCCc1ccc(S(=O)(=O)O)cc1[N+](=O)[O-] | -0.422% [at 11.4 µM] (inactive) | 

Row | Structure (SMILES) | activity, negative = inhibition | AC50
24 | C[C@@]12CC[C@H]3[C@@H](CCC4=C(O)C(=O)CC[C@]43C)[C@H]1CCC2=O | -13.5% (inactive) | 
25 | CCOc1ccc2c(c1)C(C)=CC(C)(C)N2 |  | 2.51 µM (active)
26 | CC(=O)N1CC[N+](C)(C)CC1 | -1.9% (inactive) | 
27 | O=C(O)CC[N+](=O)[O-] | 7.9% (inactive) | 
28 | c1cc(CN2CCCCC2)cc(OCCCNc2nc3ccccc3s2)c1 | 4.28% (inactive) | 
29 | C=C(C)[C@H]1CC[C@]2(C(=O)O)CC[C@]3(C)[C@@H](CC[C@H]4[C@@]5(C)CC[C@@H](O)C(C)(C)[C@@H]5CC[C@@]43C)[C@H]12 | 7.05% [at 25.6 µM] (inactive) | 
30 | Cc1cc(C)cc(NC(=S)NC2CC3CCC(C2)N3Cc2ccco2)c1 (centres undefined) |  | 17.8 µM (active)
31 | O=C1C=C2C=C[C@H]3C[C@@]2(O1)[C@H]1CCCCN31 | 1.85% [at 25.6 µM] (inactive) | 
32 | COC(=O)c1cc2c(cn1)[nH]c1ccccc12 | -1.19% (inactive) | 
33 | CN1C(=O)CCS(=O)(=O)[C@H]1c1ccc(Cl)cc1 | 3.35% (inactive) | 
34 | Clc1ccccc1-c1cncnc1NCCc1cnc[nH]1 |  | 3.98 µM (active)
35 | O=P(O)(O)C(Cl)(Cl)P(=O)(O)O | 11% (inactive) | 
36 | COc1ccccc1N1CCNCC1 | -9.83% (inactive) | 
37 | NNC(=O)c1ccc(O)cc1 | -8.63% (inactive) | 
38 | N[C@H](CCl)C(=O)O |  | inactive
39 | COc1ccc2c(c1)[C@]13CCCC[C@@H]1[C@H](C2)N(C)CC3 |  | 2.51 µM (active)
40 | C=C1CC[C@H](O)C/C1=C/C=C1\CCC[C@]2(C)[C@H]1CC[C@H]2[C@@H](C)CCCC(C)C | 3.42% [at 25.6 µM] (inactive) | 
41 | CCCN(CCC)[C@H]1CCc2c(F)ccc(O)c2C1 |  | 631 nM (active) and 1.58 µM (active)
42 | Cc1oc(-c2ccccc2F)nc1CS(=O)CC(=O)N1CCC2(CC1)OCCO2 (centres undefined) | 7.67% (inactive) | 
43 | CC(C)C[C@H]1C(=O)N2CCC[C@@H]2[C@]2(O)O[C@](NC(=O)[C@@H]3C=C4c5cccc6[nH]c(Br)c(c56)C[C@H]4N(C)C3)(C(C)C)C(=O)N12 | -2.92% (inactive) | 
44 | Cc1nc(N)sc1CCN | -0.208% (inactive) | 
45 | Cc1ccc2c(c1)C1CN(C)CCC1N2C(=O)Nc1cccc(Cl)c1 (centres undefined) |  | 1 µM (active)
46 | NCC#Cc1ccccc1 | -4.23% (inactive) | 

Row | Structure (SMILES) | activity, negative = inhibition | AC50
47 | CCCN(C/C=C\I)[C@@H]1CCc2ccc(O)cc2C1 |  | 0.0158 µM (active)
48 | C[N+](C)(C)CCCCCC[N+](C)(C)C | -2.19% (inactive) | 
49 | CC(C)CNCCc1ccccn1 | -13.8% [at 11.4 µM] (inactive) | 
50 | N#Cc1ccc(CN2CCCC3(CCN(C(=O)Oc4ccccc4)CC3)C2)cc1 | -4.69% (inactive) | 
51 | CCN(CC)CCO[C@H]1CC[C@@]2(C)C(=CC[C@@H]3[C@H]2CC[C@]2(C)C(=O)CC[C@H]32)C1 |  | 0.0794 µM (active)
52 | OC(Cn1c2ccccc2c2ccccc21)C[n+]1ccccc1 (centres undefined) |  | 0.0126 µM (active)
53 | C[N+]1([O-])[C@@H]2CC(OC(=O)[C@@H](CO)c3ccccc3)C[C@@H]1[C@H]1O[C@H]12 (some centres undefined) |  | inactive
54 | O=C(Oc1ccccc1)N1CCC2(CCCN(C(c3ccccc3)c3ccccc3)C2)CC1 | -0.788% (inactive) | 
55 | CCOC(=O)c1ncn2c1[C@H]1CCCN1C(=O)c1cc(OC)ccc1-2 |  | inactive
56 | N[C@@H](CCCCP(=O)(O)O)C(=O)O | 4.27% (inactive) | 
57 | COc1cc2c3cc1Oc1c(O)c(OC)cc4c1[C@@H](Cc1ccc(cc1)Oc1cc(ccc1O)C[C@H]3N(C)CC2)N(C)CC4 | 0.972% [at 11.4 µM] (inactive) | 
58 | C[N+]1(C)C2CC[C@H]1CC(OC(=O)[C@@H](CO)c1ccccc1)C2 (some centres undefined) | 12% [at 11.4 µM] (inactive) | 
59 | Cc1ccc(CCN2CC(C(=O)N3CCC4(CC3)OCCO4)CC2=O)cc1 (centres undefined) | 5.9% (inactive) | 
60 | COC[C@H]1OC(=O)c2coc3c2[C@@]1(C)C1=C(C3=O)[C@H]2CCC(=O)[C@@]2(C)C[C@H]1OC(C)=O | -0.794% (inactive) | 
61 | CCC(COC(=O)NC)NC(=O)Oc1ccccc1 (centres undefined) | -14% (inactive) | 
62 | COc1cccc(-n2c(O)c(C=NCCN3CCOCC3)c(=O)[nH]c2=O)c1 | -36.7% (inactive) | 
63 | CC(C)NC(=O)N1CCC2(CC1)CCN(C(=O)Oc1ccccc1)CC2 | -2.03% (inactive) | 
64 | C[C@@]12CC[C@H]3[C@@H](CC[C@@H]4C[C@H]5S[C@H]5C[C@]43C)[C@H]1CC[C@H]2O | -6.37% [at 25.6 µM] (inactive) | 
65 | Cc1cc(OCC(=O)OC(C)C)c2c3c(c(=O)oc2c1)CCCC3 | -19.9% (inactive) | 
66 | O=C(O)[C@@H](O)[C@@H](O)[C@@H]1[O][Sb][O][C@@H]1CO | 12.5% [at 11.4 µM] (inactive) | 
67 | COc1cc(CCN)c(OC)c(OC)c1 | 0.204% [at 11.4 µM] (inactive) | 
68 | O=C1C[C@@H](c2ccc(O)cc2)Oc2cc(O)cc(O)c21 | -8.7% [at 25.6 µM] (inactive) | 
69 | CCCCn1c(O)c(C(CC)=Nc2ccc(OC)cc2OC)c(=O)[nH]c1=O |  | 12.6 µM (active)

Row | Structure (SMILES) | activity, negative = inhibition | AC50
70 | Cc1cc(C)c(-n2c(O)c(C=NCCN3CCOCC3)c(=O)[nH]c2=O)c(C)c1 | 4.79% (inactive) | 
71 | CC1=NN(c2ccc(S(=O)(=O)O)cc2C)C(=[OH+])[C@H]1N=Nc1cc(S(=O)(=O)O)ccc1C(=O)O.O.[Cr] | -4.46% [at 11.4 µM] (inactive) | 
72 | CN(C)CCCNc1c2c(nc3ccc(Cl)cc13)CCCC2 | 9.14% [at 11.4 µM] (inactive) | 
73 | CC[C@H](C)C(=O)O[C@@H]1[C@H](O)[C@@H]2[C@H](CN3C[C@@H](C)CC[C@@H]3[C@@]2(C)O)[C@@H]2C[C@@]34O[C@@]5(O)[C@@H](OC(=O)[C@](C)(O)CC)CC[C@@]3(C)[C@H]5[C@H](OC(C)=O)[C@@H](OC(C)=O)[C@H]4[C@]12O | 9.64% [at 25.6 µM] (inactive) | 
74 | O=C(Oc1ccccc1)N1CCC2(CCCN(Cc3nccs3)C2)CC1 |  | 5.01 µM (active)
75 | N#Cc1ccc(CN2CC[C@@]3(CCCN(C(=O)Oc4ccccc4)C3)C2)cc1 |  | 3.16 µM (active)
76 | N[C@@H](Cn1oc(=O)[nH]c1=O)C(=O)O | 4.45% (inactive) | 
77 | N#CC(=C(/N)Sc1ccccc1N)/C(C#N)=C(/N)Sc1ccccc1N |  | 0.02 µM (active)
78 | CC(C(=O)c1c[nH]c2ccccc12)N1CCSCC1 (centres undefined) |  | 6.31 µM (active)
79 | CCC1(CCSC(=N)N)C(=O)NC(=O)NC1=O | 12.5% [at 11.4 µM] (inactive) | 
80 | CC1=C(O)C(=O)[C@H]2O[C@@H]2C1=O | 3.35% (inactive) | 
81 | CN1[C@@H]2CC[C@H]1CC(O[C@@H](c1ccccc1)c1ccc(Cl)cc1)C2 (some centres undefined) |  | 1.26 µM (active) and 1.58 µM (active)
82 | COC(=O)N1CCC2(CCCN(C)C2)CC1 | -15% (inactive) | 
83 | CCN1C[C@]2(COC(=O)c3ccccc3N3C(=O)C[C@H](C)C3=O)CC[C@H](OC)[C@@]34[C@@H]5C[C@H]6[C@H](OC)[C@H]5[C@](O)(C[C@@H]6OC)[C@@](O)([C@@H](OC)[C@@H]23)[C@@H]14 | -20.1% (inactive) | 
84 | CS(=O)(=O)O[C@H]1CN2CCC1CC2 | 2.87% [at 11.4 µM] (inactive) | 
85 | CCN1C[C@]2(COC)CC[C@H](O)[C@@]34[C@@H]5C[C@H]6[C@@H](OC)[C@H]5[C@](O)(C[C@@H]6OC)[C@@](O)([C@@H](OC)[C@H]23)[C@@H]14 | 11.1% [at 25.6 µM] (inactive) | 
86 | O=C1c2ccccc2-c2cc([N+](=O)[O-])c([N+](=O)[O-])cc21 |  | 3.16 µM (active)
87 | COCCNC(=S)NC1CC2CCCC(C1)N2Cc1cccs1 (centres undefined) |  | 0.398 µM (active)
88 | COc1ccc2c(c1)CCC1[C@@H]2CCC2(C)[C@@H](NCCCCCCN3C(=O)C=CC3=O)CC[C@@H]12 (some centres undefined) |  | 10 µM (active)
89 | CC(=O)OC1=CC2=CC[C@H]3[C@H]4CCC(=O)[C@@]4(C)CC(=O)[C@]3(S)[C@]2(C)CC1 | 0.557% [at 11.4 µM] (inactive) | 
